Sampled rows, rich in hits. Any-hit rate of the full collection: about 7.2%.
Sm TGR inh – blocks Schistosoma mansoni thioredoxin glutathione reductase. Q962Y6. purified TGR, DTNB reduction, TNB absorbance 405 nm. Potency, µM (series often up to 114 µM), most hits filed as inhibitors. 360,000 compounds, 3% hits. AID 485364; further: nearly all actives have a fitted effect of over 60% in size
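Kinetic colorimetric format: TGR-catalysed, NADPH-driven DTNB reduction monitored via TNB absorbance. Enzyme dispensed at 20 nM; compound exposure 15 min at room temperature before reaction start.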
Marburg entry inh – inhibitors of Marburg virus binding or cell entry; Potency, µM (titrated, usually from 37.8 µM), actives largely listed as inhibitors; Marburg virus pseudotyped entry inhibition, cell reporter; 300,000 compounds, 1.8% hits; AID 540276; calls by dose curve; tested in HEK293 cells
RE007 growth inh – less growth of the S. pombe RE007 Vpr strain | S. pombe RE007 Vpr strain, BacTiter-Glo ATP luminescence, 24 h | Potency, µM (titrated, usually from 92.2 µM), actives largely listed as inhibitors | 360,000 compounds, 0.21% hits | AID 651644; active means well fitted falling curve with a large enough effect; inconclusive means small, poorly fitted or top-dose-only effect; inactive means no such curve, though single readings can be large or run the other way; further: nearly all actives have a fitted effect of over 50% in size
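Fission yeast strain RE007, carrying one chromosomally integrated HIV-1 vpr copy, was seeded at OD 0.01 in PMG+AL medium with 23 nL pinned compound. After 24 h at 30 °C and 99% humidity, viability was read by BacTiter-Glo luminescence.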
FMDV inh – antivirals against foot and mouth disease virus. Potency, µM (top dose mostly 57.9 µM), most hits filed as inhibitors. AID 1159524. 410,000 compounds, 1.2% hits. FMDV antiviral cell-based qHTS; calls by dose curve; tested in HEK293T cells; further: read-out not given here; nearly all actives have a fitted effect of over 45% in size
HCV inh – HCV inhibition. Huh7.5.1 HCVcc-Cre infection, luciferase reporter, 44 h. Potency, µM (highest dose often 41.8 µM), hits mostly inhibitors. 340,000 compounds, 3.4% hits. AID 651820
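A cell-based infection assay in which seeded cells (1,000 per well) receive test compound after 4 h, are inoculated with HCVcc-Cre at approximately 0.5 moi, and are incubated 44 h before luminescence detection.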
Lassa entry inh – Lassa virus entry inhibition | Lassa virus pseudotype entry inhibition, cell reporter | 300,000 compounds, 1.2% hits | Potency, µM (series often up to 37.9 µM), usual class: inhibitors | AID 540256; calls by dose curve; tested in HEK293 cells; further: nearly all actives have a fitted effect of over 50% in size
Numbers stand for hits; n = inactive; u = inconclusive; x = no result shown; [ ] = dose if it differs, or a comment. Unless noted, the call rests on the fitted dose curve; in most records, active means well fitted curve in the direction sought with a large enough effect; inconclusive means small, poorly fitted or top-dose-only effect, or another doubt; inactive means no such curve, though single readings can be large; an effect the other way counts as inactive or inconclusive.

SMILES	Sm TGR inh	Marburg entry inh	RE007 growth inh	FMDV inh	HCV inh	Lassa entry inh
Cc1nn(-c2ccccc2)c(C)c1C(=O)OCC(=O)NC(=O)NC1CCCC1	n	n	n	n	8.9µM	n
O=C(NCC(c1ccco1)S(=O)(=O)c1cccs1)c1c(F)cccc1F (configuration not stated)	0.71µM	x	x	n	x	n
O=C(c1ccc(O)c(Br)c1)c1cc(Br)ccc1O	x	u	63µM	n	n	n
COc1ccc(C(=O)/C=C/c2cn(CN3CCN(C)CC3)c3ccccc23)cc1	n	u	u	n	8.91µM	n
COC(=O)c1sccc1NC(=O)c1c(F)c(F)c(F)c(F)c1F	x	u	n	22.4µM	12.6µM	u
c1ccn(-c2ncnc3sc4c(c23)CCCC4)c1	n[11.4 µM]	n	n	u	n	n
CCc1ccc(-c2nc(CS(=O)CC(=O)NCCCN3CCOCC3)c(C)o2)cc1 (configuration not stated)	35µM	n	n	u	n	n
CC(=O)OCC12CC(OC(=O)CC(C)C)C(C)=CC1OC1C(O)C(OC(C)=O)C2(C)C12CO2 (configuration not stated)	x	u	5.6µM	x	x	u
CC(C)/C=C1\CC/C(=C\c2cccnc2)C1=O	25µM	x	n	28µM	n	x
CCN(CC)CCCNC(=O)c1ccc(N2CCCCC2)c(NS(=O)(=O)c2ccc(C)cc2)c1	n	15µM	n	n	n	n
Cc1cccc(N2CCN(C(=O)c3ccc4c(c3)N(Cc3ccccc3F)C(=O)c3ccccc3S4=O)CC2C)c1 (configuration not stated)	n	12.6µM	x	n	x	u
CCNc1ncc2nc(CCc3ccccc3)c(=O)n(C)c2n1	x	x	x	n	x	x
Oc1[nH]c2ccccc2c1N=NC(=S)N1CCOCC1	n	x	n	u	8.9µM	x
Cc1ccccc1-c1noc(-c2ccc(N3CCCCC3)c([N+](=O)[O-])c2)n1	n	n	x	n	x	n
Cc1ccc(CNCC(O)(c2ccccc2)c2ccc(Cl)cc2)cc1 (configuration not stated)	n	10µM	n	n	u	n
Cc1ccc(C(=O)NC(=S)NNC(=O)c2ccc([N+](=O)[O-])cc2)cc1	n	x	n	n	n	x
CCCn1nc(NC(=O)c2cccs2)c2cc3cc(OC)ccc3nc21	n	n	n	n	10µM	u
Cc1cc(NCCCn2ccnc2)n2ncc(-c3ccccc3)c2n1	n	u	n	n	n	4.5µM
Cn1c(=O)[nH]c(=O)c2c1nc(N1CCNCC1)n2Cc1ccccc1	u	u	n	n	n	u
COC(=O)c1ccccc1NC(=O)CN1CCC(n2nnc3cc(F)ccc32)CC1	n	n	n	n	n	n
COc1ccc(C(C[N+](=O)[O-])c2c(C)cc3ccccn23)cc1 (configuration not stated)	28.2µM	u	u	n	u	n
O=S(=O)(Nc1ccc2c(c1)nc1n2CCN(Cc2ccccc2)C1)c1ccc(F)cc1	u	n	n	n	u	n
Cc1ccc(-c2nnn(CC(=O)N(Cc3ccccc3F)C(C(=O)NC3CCCC3)c3ccncc3)n2)o1 (configuration not stated)	40µM	n	n	n	u	n
COC(=O)c1[nH]c2cc(OC)c(OC)cc2c1NC(=O)CN1CCN(Cc2ccccc2)CC1	n	n	x	x	x	x
O=C(/C=C/c1ccco1)NC(=S)Nc1ccccc1O	10µM	n	n	n	n	n
SMILES	Sm TGR inh	Marburg entry inh	RE007 growth inh	FMDV inh	HCV inh	Lassa entry inh
Cc1cccc(Cn2cc(S(=O)(=O)c3ccccc3)c(=O)c3cc(F)c(N4CCOCC4)cc32)c1	n	x	x	n	x	u
Cc1ccc2cc3c(NC(=O)c4ccco4)nn(C)c3nc2c1	50µM	n	n	n	u	u
COc1cc2[nH]c(=O)n(CCCCCC(=O)N3CC=C(c4ccccc4)CC3)c(=O)c2cc1OC	n	8.9µM	n	u	u	u
COc1ccccc1NS(=O)(=O)c1cc(NC(=O)C(C)(C)C)ccc1N1CCOCC1	n	n	n	n	u	n
CCN1C(=NCc2ccccc2)NC(c2cccc(C(F)(F)F)c2)C(C(=O)OC)=C1C (configuration not stated)	x	n	x	x	x	x
CS(=O)(=O)c1ccc(-c2ccc3c(c2)CC(CNC(=O)C2(N4CCOCC4)CCCCC2)O3)cc1 (configuration not stated)	x	x	x	n	x	x
OCCCn1c(-c2ccc(F)cc2)csc1=Nc1ccc(F)cc1	n	u	x	n	x	n
COc1ccc(CCNC(=O)c2nn(-c3ccc(C)cc3)c(=O)c3c2c2ccccc2n3C)cc1OC	n	u	x	n	x	n
O=C(O)c1c(-c2ccccc2)cnc2ccccc12	x	x	n	n	x	x
